Only a selection was taken, and hits are over-represented in it overall.
Dicer processing: inhibitors of Dicer pre-microRNA processing, primary screen, biochemical, cat-ELCCA, chemiluminescence. AID 1347074, 2019. z-score at 25 µM. Endoribonuclease Dicer (Homo sapiens), Q9UPY3. 47,000 compounds, 6% hits. cat-ELCCA pre-miR-21 Dicer processing; stronger effect = higher value; in the data active means z-score above about 3, passing the limit was not always enough;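 further: plate controls were vehicle for no effect and no enzyme for full effect; higher signal means more uncleaved substrate so more Dicer inhibition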
Active calls of the source: *.

SMILES	Dicer processing
COc1ccc(O)c(C2=NN3C(C2)c2ccccc2OC3c2ccccc2)c1 (configuration not stated)	8.3*
O=C(NNc1c(Cl)cccc1Cl)c1sccc1Cl	3
O=C1C(=O)N(Cc2ccc(CN3C(=O)C(=O)c4ccccc43)cc2)c2ccccc21	3*
CCSCCOC(=O)C1=C(C)NC2=C(C(=O)CC(C)(C)C2)C1c1ccc(OC)cc1OC (configuration not stated)	2.5
COc1ccc(C2Nc3ccccc3NC3=C2C(=O)CC(c2cccs2)C3)cc1 (configuration not stated)	24
Fc1ccc(NC(=S)Nc2ccccc2)cc1	-0.31
O=C(NC(=O)c1ccccc1F)NN(Cc1c(F)cccc1Cl)c1ccccc1	-0.23
Nc1nc2c(nc(NCCCN3CCOCC3)n2[C@H]2O[C@@H](CO)[C@H](O)[C@@H]2O)c(=O)[nH]1	3.5*
Cc1ccc(C)c(NCc2ccc3c(c2)OCO3)c1	5.4*
COC(=O)C1=C(C)NC2=C(C(=O)c3ccccc32)C1c1cc(Cl)c(OC)c(OC)c1 (configuration not stated)	0.5
O=C(COc1ccc(Cl)cc1)Nc1nccs1	-0.38
O=C(NCCNc1ncc(C(F)(F)F)cc1Cl)C(F)(F)Sc1ccccc1	5*
COC(=O)/C=C1\SC(Cc2ccc(Cl)cc2)=NC1=O	-0.21
Cc1ccc(/C=C/c2noc(-c3ccccc3O)n2)o1	-0.84
CC1=CCC2C(=O)N(c3cc(C)on3)C(=O)C2C1 (configuration not stated)	-0.01
CCOC(=O)Cc1csc(=S)n1-c1ccc(OC)cc1	1.2
COc1cc(C)nc(N(C#N)C(C)C)n1	-1.6
CN(CCO)c1ccc(C(=O)c2ccc(N(C)CCO)cc2)cc1	-0.79
O=C(O)c1ccc(N2C(=O)CC(N3CCN(C/C=C/c4ccccc4)CC3)C2=O)cc1 (configuration not stated)	-0.43
N#C/C(=N\Nc1ccc(F)cc1)C(=O)c1ccccc1Cl	0.3
CCOC(=O)c1cnc2c(C)cc(C)cc2c1Nc1ccc(N(C)C)cc1	2.9
CCOC(=O)CCc1nc2ccccc2[nH]1	0.58
O=C(CN1c2ccccc2Sc2ccccc21)NNC(=S)Nc1ccccc1	5.2*
COc1ccc(-c2nnc(SCc3ccccc3C)o2)cc1	2.1
C=CCOc1ccc(C2c3c(oc4ccccc4c3=O)C(=O)N2c2nc(C)c(C(=O)OC)s2)cc1 (configuration not stated)	1.3
SMILES	Dicer processing
CC(=O)Nc1nc(-c2ccc3ccccc3c2)cs1	0.21
COc1ccc(C(Nc2cc(C)ccn2)c2ccc3ccc(C)nc3c2O)cc1 (configuration not stated)	1.4
Cc1nc(SCCC(C)C)[nH]c(=O)c1CCC(C)C	6.2
O=S(=O)(c1ccc(F)cc1F)n1nccc1-c1ccc(-c2ccc(F)cc2F)o1	-1.1
Fc1ccc(Nc2nc(-c3ccc(F)c(F)c3)cs2)c(F)c1	60*
O=C1CC(c2ccc3c(c2)OCO3)c2c(ccc3ccccc23)N1 (configuration not stated)	0.95
Cc1c(CC(=O)O)sc2ccc(Cl)cc12	-1.1
CSC1=NCN(CCCO)CN1	0.86
NC(=S)NNc1ccc(Cl)c(Cl)c1	2.3
COc1ccc(C(C2=C(O)CC(C)(C)CC2=O)C2C(=O)CC(C)(C)CC2=O)cc1O (configuration not stated)	0.81
O=C1CC(c2ccccc2)Oc2ccccc21 (configuration not stated)	0.24
Cc1noc(C)c1-c1nc(CSc2n[nH]c(=O)n2Cc2ccco2)no1	6.6
CC1=Nc2cc(Cl)c(Cl)cc2NC(C)(C)C1	7.2*
C=CCSc1nnc(-c2ccc(Cl)cc2)n1CC(OC)OC	0.4
COc1ccc(-c2cnn3c(N)c(-c4ccccc4)cnc23)cc1OC	0.13
Cc1nc(-c2ccccc2)c2c(=O)cc(-c3ccccc3)[nH]c2n1	1.8
OCCCNc1ncnc2c1sc1nc(-c3ccccc3)c3c(c12)CCCC3	-0.45
Cc1ccc(C2CC(C(F)(F)F)n3ncc(C(=O)NCc4c(C)nn(C)c4C)c3N2)cc1 (configuration not stated)	0.35
Cc1nn(C)c(NCCSCc2c(Cl)cccc2Cl)c1[N+](=O)[O-]	1.4
CCOc1cccc(C(c2c[nH]c3ccccc23)c2c[nH]c3ccccc23)c1OC	4*
CN(C)/C=C(\Sc1ccc(Cl)cc1)C(=O)c1ccc(Cl)cc1	-0.53
CCOC(=O)C(C(=O)OCC)c1c([N+](=O)[O-])c(=O)n(C)c2ccccc12	-1.6
O=C(Nc1cc(Cl)ccc1O)C1CC(c2cccc(Br)c2)=NO1 (configuration not stated)	3*
COC(=O)Cn1nnc(N2CCOCC2)n1	0.53
O=C(CN1CCc2ccccc21)N1CCc2ccccc21	0.26
SMILES	Dicer processing
Cc1cccc(NC(c2ccc(O)cc2)c2ccc3ccc(C)nc3c2O)n1 (configuration not stated)	2.5
CC(C)(C)OC(=O)N[C@@H](Cc1ccccc1)C(=O)NNC(=S)NCC1CC1	2.1
COc1ccc(CN2CCN(Cc3ccc4c(c3)OCO4)CC2)cc1	0.54
O=C1/C(=C\c2ccc(F)cc2)N=C(c2ccccc2)N1Cc1ccc(F)cc1	-0.65
CCCSc1nnc(/N=C/N(C)C)s1	2.4
C=CCn1c(SCC(C)=O)nnc1-c1ccc2ncccc2c1	-1.5
O=[N+]([O-])/C=C/c1cccc(Oc2ccccc2)c1	-0.02
Fc1ccccc1CN1CCN(Cc2c[nH]c3ccccc23)CC1	3.7*
O=C(COc1ncnc2cc(Cl)ccc12)Nc1ccc(Cl)cc1	0.48
CC(C)OC(=O)C1C2C=CC3(CN(C4CCCCC4)C(=O)C13)O2 (configuration not stated)	-0.3
CC12C=CC(O1)C1C(=O)N(c3ccc(C(=O)O)cc3)C(=O)C12 (configuration not stated)	-0.17
O=C(Nc1ccc2c(c1)OCO2)c1cnn2c1NC(c1ccco1)CC2C(F)(F)F (configuration not stated)	5*
CCn1c(C(C)Oc2ccc(Cl)cc2)n[nH]c1=S (configuration not stated)	-6.2
CCOC(=O)C1=C(C)NC2=C(C(=O)c3ccccc32)C1c1cc(Br)c(OC)c(OCC)c1 (configuration not stated)	-0.22
CCOC(=O)c1ccc(OC(=O)c2cccnc2Oc2ccccc2)c(Cl)c1	-1
C=CCN1C(=O)C2(/C(=C(/O)c3ccc(Cl)cc3)C(=O)C(=O)N2CCCOC)c2ccccc21 (configuration not stated)	3.4*
CSc1sc(C(=O)NNC(=O)c2ccc(Cl)cc2)c2c1C1(CCC2)SCCS1	0.18
Cc1cc(S(=O)(=O)NN(C)c2cccc(Cl)c2C#N)cc(C)c1F	-0.13
CC1(C)NC(=O)N(CC(O)CN(Cc2ccccc2)Cc2ccccc2)C1=O (configuration not stated)	3*
C=CC(C)N1C(=O)c2ccccc2C1=O (configuration not stated)	0.45
CCOC(=O)NC(=S)NCCC1CCNCC1	1.4
Cc1ccc(NS(=O)(=O)c2cc(Cl)c(Cl)cc2Cl)c(N)c1	8.3*

High-throughput results as filed in PubChem.
